In the supplement of paper PMC11732987, “Enantioselective OTUD7B fragment discovery through chemoproteomics screening and high-throughput optimisation” (Communications Chemistry, 2025):

Key:
Assay in all cases: log2 ratio of Biotin-Ahx-Ub-VS probe labelling (fragment/DMSO); higher = less target engagement (more negative = stronger competition), active = hit call of the paper (q ≤ 0.05, log2 ratio ≤ -1)
Details in all cases: compound concentration: 200 uM; treatment time: 3 h
[1] = biological target: USP34 (UniProt Q70CQ2)
Outline: (§1)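 Using Biotin-Ahx-Ub-VS at 0.5 µM final for 1 h, DUBs were labelled in HEK293T lysate (495 µg per sample) that had first been treated in triplicate with fragment at 200 µM or vehicle for 3 h. NeutrAvidin enrichment, LysC and trypsin digestion and diaPASEF LC-MS/MS followed. Spectronaut label-free quantities were global-median-normalised. Values are average log2 fragment/vehicle ratios by unpaired t-test, using proteins with ≥2 unique peptides.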

[2] = biological target: T1, USP36 (UniProt Q9P275)
T1 sequence (whole entry): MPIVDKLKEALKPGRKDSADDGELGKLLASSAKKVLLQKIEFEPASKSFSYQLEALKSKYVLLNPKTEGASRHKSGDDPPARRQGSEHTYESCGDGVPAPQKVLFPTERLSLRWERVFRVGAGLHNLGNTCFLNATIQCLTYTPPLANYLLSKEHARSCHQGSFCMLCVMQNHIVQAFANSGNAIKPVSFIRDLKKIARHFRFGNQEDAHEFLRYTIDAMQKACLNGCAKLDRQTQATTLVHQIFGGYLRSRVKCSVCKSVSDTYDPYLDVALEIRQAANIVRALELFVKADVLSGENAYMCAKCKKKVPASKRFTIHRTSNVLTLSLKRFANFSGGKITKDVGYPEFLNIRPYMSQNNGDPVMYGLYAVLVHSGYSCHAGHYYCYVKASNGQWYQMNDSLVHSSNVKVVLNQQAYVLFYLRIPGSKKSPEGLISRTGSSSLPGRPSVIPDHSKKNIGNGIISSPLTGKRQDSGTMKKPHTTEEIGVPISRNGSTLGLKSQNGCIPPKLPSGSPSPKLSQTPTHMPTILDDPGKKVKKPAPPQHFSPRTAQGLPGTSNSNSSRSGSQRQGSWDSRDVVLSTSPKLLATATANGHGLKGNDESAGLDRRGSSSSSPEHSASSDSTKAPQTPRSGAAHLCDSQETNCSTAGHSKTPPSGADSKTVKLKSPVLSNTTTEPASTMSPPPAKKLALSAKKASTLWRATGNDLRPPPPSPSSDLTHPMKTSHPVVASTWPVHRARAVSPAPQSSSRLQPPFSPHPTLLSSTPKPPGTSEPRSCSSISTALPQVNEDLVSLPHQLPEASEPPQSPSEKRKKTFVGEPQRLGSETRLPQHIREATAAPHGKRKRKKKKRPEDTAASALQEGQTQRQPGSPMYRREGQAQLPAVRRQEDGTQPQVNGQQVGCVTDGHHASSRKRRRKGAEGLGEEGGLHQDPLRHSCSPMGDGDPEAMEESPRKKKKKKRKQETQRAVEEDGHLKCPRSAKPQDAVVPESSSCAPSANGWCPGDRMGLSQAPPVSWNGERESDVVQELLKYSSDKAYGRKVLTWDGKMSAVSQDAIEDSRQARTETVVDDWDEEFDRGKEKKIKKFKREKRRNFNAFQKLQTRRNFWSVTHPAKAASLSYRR
Outline: as §1

[3] = biological target: T2, USP38 (UniProt Q8NB14)
T2 sequence (whole entry): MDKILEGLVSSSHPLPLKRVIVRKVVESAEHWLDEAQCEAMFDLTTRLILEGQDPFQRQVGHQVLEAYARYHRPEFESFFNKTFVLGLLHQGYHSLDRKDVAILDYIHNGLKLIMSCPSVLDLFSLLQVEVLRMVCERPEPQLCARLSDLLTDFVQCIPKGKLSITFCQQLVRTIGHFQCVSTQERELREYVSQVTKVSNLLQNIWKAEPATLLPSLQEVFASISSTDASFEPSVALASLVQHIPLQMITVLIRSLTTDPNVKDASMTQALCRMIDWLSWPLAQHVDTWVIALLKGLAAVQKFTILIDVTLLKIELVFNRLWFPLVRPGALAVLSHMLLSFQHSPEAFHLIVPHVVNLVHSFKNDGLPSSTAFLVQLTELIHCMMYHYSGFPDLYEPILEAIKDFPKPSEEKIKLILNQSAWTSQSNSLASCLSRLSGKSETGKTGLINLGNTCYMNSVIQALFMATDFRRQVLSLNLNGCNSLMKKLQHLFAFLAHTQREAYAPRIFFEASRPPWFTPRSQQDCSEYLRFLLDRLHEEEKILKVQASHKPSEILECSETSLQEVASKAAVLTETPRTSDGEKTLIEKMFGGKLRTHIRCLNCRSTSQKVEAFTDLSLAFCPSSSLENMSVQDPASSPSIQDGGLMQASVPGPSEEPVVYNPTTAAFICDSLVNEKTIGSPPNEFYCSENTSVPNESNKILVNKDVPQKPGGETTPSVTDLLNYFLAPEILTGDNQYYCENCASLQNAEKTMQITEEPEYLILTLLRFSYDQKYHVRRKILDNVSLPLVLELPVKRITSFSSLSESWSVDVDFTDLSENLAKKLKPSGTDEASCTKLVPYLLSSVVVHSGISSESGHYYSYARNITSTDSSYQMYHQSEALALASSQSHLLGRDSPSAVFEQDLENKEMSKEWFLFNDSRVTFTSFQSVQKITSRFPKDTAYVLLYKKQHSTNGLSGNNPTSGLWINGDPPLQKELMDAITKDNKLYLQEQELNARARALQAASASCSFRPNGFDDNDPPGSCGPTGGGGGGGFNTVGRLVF
Outline: as §1

[4] = biological target: T3, USP39 (UniProt Q53GS9)
T3 sequence (whole entry): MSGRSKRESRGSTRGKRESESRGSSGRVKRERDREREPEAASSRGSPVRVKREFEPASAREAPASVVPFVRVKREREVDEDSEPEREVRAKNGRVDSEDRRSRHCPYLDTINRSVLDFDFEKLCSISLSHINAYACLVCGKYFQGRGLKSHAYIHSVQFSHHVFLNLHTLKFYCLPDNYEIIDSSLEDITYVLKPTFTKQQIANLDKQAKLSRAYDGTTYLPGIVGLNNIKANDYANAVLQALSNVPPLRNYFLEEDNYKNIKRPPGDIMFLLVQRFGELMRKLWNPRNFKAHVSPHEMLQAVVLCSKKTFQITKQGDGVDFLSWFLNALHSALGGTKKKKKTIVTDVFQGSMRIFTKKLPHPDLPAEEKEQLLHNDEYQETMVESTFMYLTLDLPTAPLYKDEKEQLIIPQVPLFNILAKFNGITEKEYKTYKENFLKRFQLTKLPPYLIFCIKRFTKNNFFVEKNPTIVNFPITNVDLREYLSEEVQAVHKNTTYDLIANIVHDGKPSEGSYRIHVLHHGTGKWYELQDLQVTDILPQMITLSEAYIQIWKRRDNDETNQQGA
Outline: as §1

[5] = biological target: T4, USP4 (UniProt Q13107)
T4 sequence (whole entry): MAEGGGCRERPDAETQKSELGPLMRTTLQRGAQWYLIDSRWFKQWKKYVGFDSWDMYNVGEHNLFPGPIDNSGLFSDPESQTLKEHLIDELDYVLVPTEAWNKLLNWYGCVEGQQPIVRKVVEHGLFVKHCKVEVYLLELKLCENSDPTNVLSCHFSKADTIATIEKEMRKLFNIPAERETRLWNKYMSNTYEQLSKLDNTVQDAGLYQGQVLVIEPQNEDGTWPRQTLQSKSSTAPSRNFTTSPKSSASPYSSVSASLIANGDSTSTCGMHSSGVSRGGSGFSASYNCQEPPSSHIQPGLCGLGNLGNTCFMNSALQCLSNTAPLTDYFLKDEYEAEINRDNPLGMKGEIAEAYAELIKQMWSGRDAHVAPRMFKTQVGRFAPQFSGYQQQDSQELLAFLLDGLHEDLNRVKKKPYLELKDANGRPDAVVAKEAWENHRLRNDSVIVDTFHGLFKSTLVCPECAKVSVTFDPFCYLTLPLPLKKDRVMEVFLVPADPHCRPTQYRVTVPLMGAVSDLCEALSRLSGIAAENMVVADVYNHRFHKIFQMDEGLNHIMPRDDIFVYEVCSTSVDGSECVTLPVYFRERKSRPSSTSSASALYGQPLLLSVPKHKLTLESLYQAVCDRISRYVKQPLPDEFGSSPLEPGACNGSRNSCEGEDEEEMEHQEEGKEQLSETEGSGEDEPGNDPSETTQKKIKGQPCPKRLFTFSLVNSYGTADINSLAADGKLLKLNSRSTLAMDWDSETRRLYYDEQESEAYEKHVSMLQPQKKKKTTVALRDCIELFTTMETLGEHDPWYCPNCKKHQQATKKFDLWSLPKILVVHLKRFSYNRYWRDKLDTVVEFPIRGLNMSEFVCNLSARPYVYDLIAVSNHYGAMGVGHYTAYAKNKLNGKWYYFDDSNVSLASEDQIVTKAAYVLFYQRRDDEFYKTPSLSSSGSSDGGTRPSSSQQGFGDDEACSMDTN
Outline: as §1

Measured: log2 ratio of Biotin-Ahx-Ub-VS probe labelling

Sequence of USP34 (Q70CQ2 whole entry, the tested form may be a part): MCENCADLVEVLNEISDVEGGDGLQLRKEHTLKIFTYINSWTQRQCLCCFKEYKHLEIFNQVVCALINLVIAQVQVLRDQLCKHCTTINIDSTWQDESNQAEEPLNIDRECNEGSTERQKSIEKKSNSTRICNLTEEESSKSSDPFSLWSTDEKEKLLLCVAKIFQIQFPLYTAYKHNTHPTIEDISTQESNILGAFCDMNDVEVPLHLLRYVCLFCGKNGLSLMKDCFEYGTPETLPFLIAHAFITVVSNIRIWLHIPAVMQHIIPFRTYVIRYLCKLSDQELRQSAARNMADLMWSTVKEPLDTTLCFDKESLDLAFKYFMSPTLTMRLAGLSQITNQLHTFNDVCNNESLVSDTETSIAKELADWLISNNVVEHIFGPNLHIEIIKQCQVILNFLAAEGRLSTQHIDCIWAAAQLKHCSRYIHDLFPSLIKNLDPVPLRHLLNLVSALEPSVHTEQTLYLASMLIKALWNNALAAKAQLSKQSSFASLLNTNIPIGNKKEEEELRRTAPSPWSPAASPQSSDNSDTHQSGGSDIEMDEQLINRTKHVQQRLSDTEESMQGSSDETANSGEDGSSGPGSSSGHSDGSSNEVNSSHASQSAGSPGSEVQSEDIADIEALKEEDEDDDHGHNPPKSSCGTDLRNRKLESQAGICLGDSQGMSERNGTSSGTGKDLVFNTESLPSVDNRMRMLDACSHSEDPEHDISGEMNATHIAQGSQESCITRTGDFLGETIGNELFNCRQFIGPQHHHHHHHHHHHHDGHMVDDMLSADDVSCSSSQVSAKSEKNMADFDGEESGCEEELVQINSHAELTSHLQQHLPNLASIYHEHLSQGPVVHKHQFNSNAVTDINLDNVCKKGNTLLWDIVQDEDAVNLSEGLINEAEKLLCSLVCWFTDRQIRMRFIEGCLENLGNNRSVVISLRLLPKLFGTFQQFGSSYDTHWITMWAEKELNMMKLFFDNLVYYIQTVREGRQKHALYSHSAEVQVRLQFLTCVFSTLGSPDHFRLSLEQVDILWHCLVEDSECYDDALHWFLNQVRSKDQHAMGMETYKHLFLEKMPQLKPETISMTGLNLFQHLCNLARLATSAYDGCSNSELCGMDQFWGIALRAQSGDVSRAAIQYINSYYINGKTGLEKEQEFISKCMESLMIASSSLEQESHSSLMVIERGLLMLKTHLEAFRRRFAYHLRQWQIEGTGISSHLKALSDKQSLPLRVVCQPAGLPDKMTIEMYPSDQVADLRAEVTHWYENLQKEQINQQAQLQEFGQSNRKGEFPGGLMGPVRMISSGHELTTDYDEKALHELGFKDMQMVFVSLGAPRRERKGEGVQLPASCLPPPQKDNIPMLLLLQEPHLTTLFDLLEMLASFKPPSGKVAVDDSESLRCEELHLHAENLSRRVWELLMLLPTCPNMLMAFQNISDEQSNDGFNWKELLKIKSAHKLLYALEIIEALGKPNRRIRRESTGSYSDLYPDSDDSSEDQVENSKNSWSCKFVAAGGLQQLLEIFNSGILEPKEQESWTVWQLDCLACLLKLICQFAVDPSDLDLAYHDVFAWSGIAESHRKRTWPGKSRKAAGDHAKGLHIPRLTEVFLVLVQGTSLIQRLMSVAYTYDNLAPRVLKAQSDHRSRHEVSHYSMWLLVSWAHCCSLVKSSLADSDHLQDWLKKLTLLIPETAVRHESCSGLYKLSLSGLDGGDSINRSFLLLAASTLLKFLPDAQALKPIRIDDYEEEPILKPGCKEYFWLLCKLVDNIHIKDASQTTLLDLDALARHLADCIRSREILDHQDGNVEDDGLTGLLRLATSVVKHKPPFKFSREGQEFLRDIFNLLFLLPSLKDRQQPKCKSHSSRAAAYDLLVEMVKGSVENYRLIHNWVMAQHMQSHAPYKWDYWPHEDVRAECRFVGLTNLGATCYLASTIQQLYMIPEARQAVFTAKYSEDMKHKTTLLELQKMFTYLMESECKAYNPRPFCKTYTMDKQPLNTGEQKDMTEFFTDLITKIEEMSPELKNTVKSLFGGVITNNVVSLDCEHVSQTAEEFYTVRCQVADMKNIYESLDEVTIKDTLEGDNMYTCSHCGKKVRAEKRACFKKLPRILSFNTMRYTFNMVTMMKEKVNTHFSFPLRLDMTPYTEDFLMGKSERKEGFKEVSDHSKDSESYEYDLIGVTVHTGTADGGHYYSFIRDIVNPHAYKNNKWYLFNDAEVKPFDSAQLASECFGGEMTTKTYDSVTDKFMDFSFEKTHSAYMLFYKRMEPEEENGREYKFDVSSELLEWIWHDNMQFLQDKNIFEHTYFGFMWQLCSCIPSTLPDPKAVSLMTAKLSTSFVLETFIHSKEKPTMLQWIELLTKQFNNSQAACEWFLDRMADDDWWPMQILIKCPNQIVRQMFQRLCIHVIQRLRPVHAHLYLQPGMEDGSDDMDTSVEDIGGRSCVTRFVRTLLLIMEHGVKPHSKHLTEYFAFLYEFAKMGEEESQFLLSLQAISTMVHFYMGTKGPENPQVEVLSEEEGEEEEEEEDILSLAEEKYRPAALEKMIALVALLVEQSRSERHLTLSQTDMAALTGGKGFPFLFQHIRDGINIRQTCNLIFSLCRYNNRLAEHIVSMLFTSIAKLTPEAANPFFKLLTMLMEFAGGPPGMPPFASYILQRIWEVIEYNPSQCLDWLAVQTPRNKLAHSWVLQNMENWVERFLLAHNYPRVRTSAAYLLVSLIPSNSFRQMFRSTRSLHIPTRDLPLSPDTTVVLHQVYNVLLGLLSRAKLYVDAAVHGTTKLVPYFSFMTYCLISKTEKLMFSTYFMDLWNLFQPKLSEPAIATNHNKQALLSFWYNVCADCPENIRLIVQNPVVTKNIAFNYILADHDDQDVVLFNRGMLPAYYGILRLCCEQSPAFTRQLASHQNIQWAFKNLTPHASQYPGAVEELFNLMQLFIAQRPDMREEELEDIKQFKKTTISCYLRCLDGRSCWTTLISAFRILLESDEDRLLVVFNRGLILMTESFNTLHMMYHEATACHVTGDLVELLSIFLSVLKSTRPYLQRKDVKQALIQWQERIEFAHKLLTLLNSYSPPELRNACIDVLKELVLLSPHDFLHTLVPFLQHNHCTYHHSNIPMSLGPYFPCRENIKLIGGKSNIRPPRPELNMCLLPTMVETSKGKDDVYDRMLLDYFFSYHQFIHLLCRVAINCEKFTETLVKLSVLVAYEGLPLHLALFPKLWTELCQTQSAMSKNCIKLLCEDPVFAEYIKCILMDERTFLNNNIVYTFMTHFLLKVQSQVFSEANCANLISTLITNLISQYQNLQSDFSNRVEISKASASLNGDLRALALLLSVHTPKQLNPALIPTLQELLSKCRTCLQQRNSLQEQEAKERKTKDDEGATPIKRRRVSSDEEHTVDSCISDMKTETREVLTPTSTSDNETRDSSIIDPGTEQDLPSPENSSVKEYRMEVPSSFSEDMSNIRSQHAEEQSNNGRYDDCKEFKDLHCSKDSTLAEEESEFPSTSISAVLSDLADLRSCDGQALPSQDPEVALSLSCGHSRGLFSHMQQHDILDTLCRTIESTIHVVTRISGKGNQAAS

CS(=O)(=O)N1CCCN(C(=O)CCl)CC1
inactive: [1] -0.016 | [2] -0.255 | [3] -0.0208 | [4] 0.0871 | [5] -0.0865
